47 sequences from the supplement of paper PMC11417369 can be followed below.

Whole data set: some 25,000 sequences, median “ln(normalized median fluorescence intensity)” near 7.1, cut for the highest 2% near 10. What follows is part of a selection rich in the highest values, with near analogues and random picks from the rest.

The assay deals with PfSIP2 AP2 domain 1 (GST-tagged). Nature of the assay: gcPBM binding intensity (ln(normalized median fluorescence intensity)); higher = stronger DNA binding. The gist of the method:
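GST-tagged P. falciparum DNA-binding domains, expressed in E. coli (about 25 μg on average), were applied for 1 h to an Agilent 4 × 180k array of primer-extended double-stranded 36-bp intergenic genomic probes plus negative controls. The binding buffer was 1× PBS with 1% milk, 0.2 mg/ml BSA, 0.5% salmon testes DNA and 0.03% Triton X-100. Bound protein was detected with Alexa488 anti-GST antibody and scanned at 488 nm. Binding intensity is the highest Masliner-normalised natural-log median intensity across replicate spots of either probe orientation.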
With “TTTTATAATCATAATAGTACTTTTTCTTTTTCACAT [XGTACX_site5017]”, the “gcPBM binding intensity (ln)” value amounted to 6.7.

Turning to “TGCACGCACAGACACACACACAACTAAAAAATAATG [CACACA_site7250]”, the “gcPBM binding intensity (ln)” value came out at 7.33.

“TATATTGCAAAAAGTACACACATAAATAAATACATA [CACACA_site6589]”: the “gcPBM binding intensity (ln)” value was 7.23.

Turning to “TAGTTTTTTATAAAATTATTTATATAAAGGTAAAAA [CACACA_negctrl_site490]”, the “gcPBM binding intensity (ln)” value is 7.1.

For “GTAATATTAAAATATACACACATAGAATATATATAT [CACACA_site4391]”, the “gcPBM binding intensity (ln)” value turned out to be 8.8.

In the case of “ATTATATATAAGAAGAGTACTGAATATGTGCAATAT [XGTACX_site4471]”, the “gcPBM binding intensity (ln)” value came out at 7.43.

Regarding “TATATATATATATGGGTGCATTTTTTTGTCCATGTA [GTGCAC_site9868]”, the “gcPBM binding intensity (ln)” value came to 10.7.

Turning to “ATATATATATATATATGTACATAGAGAAGTATCTTT [XGTACX_site4737]”, the “gcPBM binding intensity (ln)” value amounted to 9.91.

Regarding “ATGGATTATACGTGCACACATATATACAAATAAATA [CACACA_site640]”, the “gcPBM binding intensity (ln)” value was determined as 10.5.

As to “GGTATACATATTAAATGTACATATTTTAACAATAAG [XGTACX_site4868]”, the “gcPBM binding intensity (ln)” value was 7.1.

In the case of “TATATATATATACATTGTACATTATTGATTATAACA [XGTACX_site1678]”, the “gcPBM binding intensity (ln)” value stood at 9.52.

Regarding “TATAATTTATTAAGGGGTACATATATTTCATGATAA [XGTACX_site5141]”, the “gcPBM binding intensity (ln)” value stood at 7.19.

“GTTATAATTGAACTAGTGCATAAATATATTTTAATT [GTGCAC_site9851]”: the “gcPBM binding intensity (ln)” value is 9.01.

With “TATTTATTGTGACACTTTTATTATTTTATGATAAAA [CACACA_negctrl_site37]”, the “gcPBM binding intensity (ln)” value worked out at 6.97.

For the sequence “TGATATTATATTGTGATGCACTTTAAAAATATAAAG [GTGCAC_site9509]”, the “gcPBM binding intensity (ln)” value stood at 10.3.

On to GAAAAATATATTCTGGTGCATGAATAAAATCATAAA, for which the “gcPBM binding intensity (ln)” value worked out at 10.2.

On to “AATATAATATTATATAGTACATATTTCTTTTATTTT [XGTACX_site22]”, for which the “gcPBM binding intensity (ln)” value worked out at 6.82.

AAAAAAAAGTTGTAAGTGCATGTATATAATAATATT: the “gcPBM binding intensity (ln)” value amounted to 8.08.

For the sequence ACAATAAAGAACAGTATGCACTTTTATGCATGCGTA, the “gcPBM binding intensity (ln)” value came to 8.94.

“TTGATTATAATTAGTACACACAAAATACATGCGGGG [CACACA_site2277]”: the “gcPBM binding intensity (ln)” value is 7.82.

Regarding “GTATATAATTTATGTGCACACACTCCTATTTTTAGC [CACACA_site49]”, the “gcPBM binding intensity (ln)” value was 8.89.

“TTAGCAGGACGTTTGGTGCACGTACTGTTTTTCTTT [GTGCAC_site9856]”: the “gcPBM binding intensity (ln)” value was determined as 10.3.

As to TTTCTTTTTAAATAGGTGCATATTTTTATAAATATA, the “gcPBM binding intensity (ln)” value is 11.

For TGTATTAAAAATTTGGTGCAACTTTTACATAATAAT, the “gcPBM binding intensity (ln)” value was 10.5.

For “TAAATCAAAATAATTTAACACACAATTTTAATACTG [CACACA_site8744]”, the “gcPBM binding intensity (ln)” value came out at 6.67.

For the sequence GTAATAAGAATTATAGTGCAATGTAATACATTTATA, the “gcPBM binding intensity (ln)” value turned out to be 7.97.

“TACAAAATATATATGACACACATAAAAAAAAGTATA [CACACA_site1373]”: the “gcPBM binding intensity (ln)” value amounted to 6.96.

For “AAAAATAAAGGGTGTGCACACAAAAATATATATATA [CACACA_site1727]”, the “gcPBM binding intensity (ln)” value stood at 9.1.

With AAAAATAAAATGATGGTGCACATAAAGTATGGTTAC, the “gcPBM binding intensity (ln)” value was 11.3.

On to “CATTTTATTCTATATGCATGTTAAAAAATGTGTTGA [TGCATGCA_site128]”, for which the “gcPBM binding intensity (ln)” value was determined as 7.12.

On to “ATTCGTCACATTTTTTGATATATATATATATATATA [CACACA_negctrl_site1785]”, for which the “gcPBM binding intensity (ln)” value is 9.68.

Consider ATATATATTGTACTAGTGCATATATATACATATATT, for which the “gcPBM binding intensity (ln)” value was 8.43.

On to “CATATAAAAATGTGCACACACACACCCATATATATT [CACACA_site1526]”, for which the “gcPBM binding intensity (ln)” value was found to be 9.06.

As for “TTTTAACAAAAAAAAAGAAAAGAAAAGAAAATAATA [XGTACX_negctrl_site530]”, the “gcPBM binding intensity (ln)” value is 6.54.

On to “TTAAATTACTAATGTGCACACATACTAACGTTTAAA [CACACA_site3573]”, for which the “gcPBM binding intensity (ln)” value is 9.21.

For the sequence “ATATATCATGCCAAGGGTACAAATGTGTAGTTGAAA [XGTACX_site2820]”, the “gcPBM binding intensity (ln)” value was 7.16.

Turning to “ATTATTAAAATGATATGTACGCACATAATATACATA [XGTACX_site3236]”, the “gcPBM binding intensity (ln)” value came out at 7.06.

For the sequence TTGTTCTTTTGAAAGGTGCAAAAGAAAAATAATTAA, the “gcPBM binding intensity (ln)” value amounted to 11.2.

As to “TTTTTTAAATATTAAAAATGGGATCTTATAACATAT [GTGCAC_negctrl_site666]”, the “gcPBM binding intensity (ln)” value came out at 6.91.

As to “TAATTCTAAATAAATGTACACACAAAAATAAATGTA [CACACA_site8509]”, the “gcPBM binding intensity (ln)” value turned out to be 7.02.

As to “TGATCAAATAAGTTTGCATGTCAACAATGCATATAT [TGCATGCA_site1025]”, the “gcPBM binding intensity (ln)” value is 7.19.

Take “AACTCATAGGAGTGTGCACACAAAAAATTAAAAAAA [CACACA_site8996]”: the “gcPBM binding intensity (ln)” value worked out at 9.24.

Turning to “ATATCAAATTCTGAAACACACAAAATTACACCTCTA [CACACA_site169]”, the “gcPBM binding intensity (ln)” value was 7.06.

As to TATAATAATATAATGGTGCATGTATATAACCATATA, the “gcPBM binding intensity (ln)” value was determined as 10.7.

Regarding “CTTGGGAAGTATTCAGTGCAAAATATAAGCAGGTCA [GTGCAC_site9758]”, the “gcPBM binding intensity (ln)” value was 7.75.

Regarding “AAATGTAATAATAAATGTACAAACATATATATGTAT [XGTACX_site8718]”, the “gcPBM binding intensity (ln)” value was determined as 6.94.

As for “TATATATATATATATGCATGTACATATATTTGTTAT [TGCATGCA_site379]”, the “gcPBM binding intensity (ln)” value turned out to be 9.76.
